M1 ag – agonists of human M1 muscarinic receptor. 0.33% of 360,000 active. CHO-K1 hM1, Fluo-8 calcium fluorescence, agonist mode; 0% DMSO, 100% acetylcholine EC100. activation, % at 3 µM. P11229;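 active = activation above the run's mean compound activation plus 3 SD, cut at about 16% in these data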;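 note: peak over basal fluorescence ratio within a 140 s kinetic read after compound addition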
Target sequence (P11229 whole entry, looked up): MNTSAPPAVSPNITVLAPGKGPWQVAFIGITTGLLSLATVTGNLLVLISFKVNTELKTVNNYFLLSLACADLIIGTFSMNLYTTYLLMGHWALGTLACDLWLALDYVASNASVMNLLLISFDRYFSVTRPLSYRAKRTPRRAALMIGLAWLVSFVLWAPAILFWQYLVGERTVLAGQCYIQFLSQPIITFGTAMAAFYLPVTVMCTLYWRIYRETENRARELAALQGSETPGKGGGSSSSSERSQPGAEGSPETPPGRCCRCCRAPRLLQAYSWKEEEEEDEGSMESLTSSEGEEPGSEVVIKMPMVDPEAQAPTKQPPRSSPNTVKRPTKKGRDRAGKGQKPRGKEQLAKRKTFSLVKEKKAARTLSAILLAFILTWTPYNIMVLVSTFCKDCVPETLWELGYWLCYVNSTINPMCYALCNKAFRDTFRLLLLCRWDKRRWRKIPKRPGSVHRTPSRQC
CHRM1 antagonist – blocks human M1 muscarinic receptor; CHO-K1 hM1, Fluo-8 calcium fluorescence, ACh EC80 antagonist; inhibition, % at 3 µM; 1.3% of 360,000 active; AID 588852;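 active = percent inhibition above its own plate's cutoff, namely the mean of that plate's compound wells plus 3 SD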;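 note: peak over basal fluorescence ratio during 140 s after agonist addition; 0% = ACh EC80 plus DMSO and 100% = DMSO alone without agonist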
M1 PAM – potentiates human M1 receptor response to acetylcholine | P11229 | AID 588819 | 0.088% of 360,000 active | CHO-K1 hM1, Fluo-8 calcium fluorescence, ACh EC20; 0% = ACh EC20, 100% = maximal ACh | activation, % at 3 µM; in the data active = activation above about 19%, passing the limit was not always enough
M1 ag parental – nonselective activator or artifact in parental CHO-K1 cells; Fluo-8 calcium fluorescence; scaled to maximal ATP response, vehicle zero; activation, % at 3 µM; 0.48% of 360,000 active; AID 602248; in the data active = activation above about 15%;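 note: untransfected CHO-K1 host cells lacking M1 receptor as counterscreen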
CHO-K1 Ca PAM – nonselective activator or artifact in parental CHO-K1 calcium assay. ATP EC20, Fluo-8 calcium fluorescence; 0% at ATP EC20, 100% at ATP max. activation, % at 3 µM. 0.02% of 360,000 active;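 active = activation above the run cutoff, the mean activation of all test compounds plus 3 SD, cut at about 40% in these data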;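 note: peak over basal fluorescence ratio in a 140 s read after ATP addition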
CHO-K1 Ca antag – counter-screen for M1 antagonists: effect in parental CHO-K1 cells | ATP-induced calcium, Fluo-8 fluorescence | inhibition, % at 3 µM | 0.6% of 360,000 active | AID 602250;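 active = inhibition above a per-plate cutoff, the plate's mean sample inhibition plus 3 SD, cut at about 24% in these data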;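 note: 0% = DMSO plus EC80 ATP and 100% = DMSO alone without ATP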
Starred values were filed as active, the others as inactive. A selection: hits, their analogues and other compounds. The true share with any hit is near 2.3%.

SMILES	M1 ag	CHRM1 antagonist	M1 PAM	M1 ag parental	CHO-K1 Ca PAM	CHO-K1 Ca antag
CN(C)c1ccc(C=O)c(Oc2ccccc2)c1	-9	-13	0	0	24	-26
COc1cccc(CC2(CO)CCN(Cc3ccc(NC(C)=O)cc3)CC2)c1	-5	16	-9	0	11	-4
COc1ccc(C2(c3ccc(OC)cc3)NC(=O)N(CC(=O)Nc3ccc(C(N)=O)cc3)C2=O)cc1	-3	7	-4	-1	-20	4
COc1cc(C2N(C)C(=O)c3ccccc3N2C)ccc1O (centres undefined)	-4	5	0	17*	6	0
Cn1c(N2CCCC2)nc2c1c(=O)n(Cc1ccc(Cl)cc1)c(=O)n2C	-3	8	-3	0	-6	23
CCc1c(O)nc(SCC(=O)Nc2ccccc2)n(-c2ccccc2C)c1=O	6	-28	29*	0	6	-1
CC(=O)c1ccc(OCCCC(=O)OCC(=O)Nc2ccc3[nH]c(=O)[nH]c3c2)cc1	-5	12	4	2	4	-7
O=C(/C=C/[C@H]1O[C@@H](n2ccc(=O)[nH]c2=O)[C@H](O)[C@@H]1O)NCc1ccccc1	1	-17	-1	0	-10	6
C[C@@H]1CCCCCCCCCCC1=O	-3	-11	9	-1	-21	2
COc1cc(CC(=O)OCC(=O)Nc2sccc2C(N)=O)cc(OC)c1OC	2	13	-9	16*	-6	8
O=C(N/N=C/c1ccc(OC2CSC2)cc1)c1ccccc1	32*	0	-1	9	18	-5
COC(=O)C(CC(=O)c1ccc(C)cc1)n1nc(C)cc1C (centres undefined)	-9	14	-17	16*	20	0
O=[N+]([O-])c1ccc(S(=O)(=O)NCCc2cn3ccccc3n2)cc1	-1	-27	28*	0	8	-4
O=C(Cc1ccccc1)Nc1scc(-c2ccccc2)c1C(=O)N1CCOCC1	-1	-11	9	1	23	-11
COc1ccc(-n2nnnc2C(c2ccccc2)N2CCN(C/C=C/c3ccccc3)CC2)cc1 (centres undefined)	-9	68*	-26	-1	-2	-16
COC(=O)CSc1nc2c(c(=O)n(C)c(=O)n2C)n1CCCc1ccccc1	-2	-10	-1	0	7	-10
Cc1ccc(-n2c3nc(=O)[nH]c(=O)c-3cc3cc([N+](=O)[O-])ccc32)cc1C	-10	30*	-28	0	11	-1
CC(C)(CC(=O)O)CC(=O)Nc1cc(C(F)(F)F)cc(C(F)(F)F)c1	0	2	-2	3	5	-12
CCOC(=O)c1ccc(S(=O)(=O)n2c(=O)oc3ccccc32)cc1	0	31*	-23	13	-24	18
Cc1ccc(S(=O)(=O)N2C[C@H]3C(=O)C[C@@H](c4ccccc4)N(S(=O)(=O)c4ccc(Br)cc4)[C@H]3C[C@H]2c2ccccc2)cc1	0	0	4	1	5	8
CC(C)CN1CCC(=O)N([C@H](COc2ccccc2)c2ccccc2)CC1	-9	9	-6	0	13	-15
CC(C)c1ccc(N=c2c([N+](=O)[O-])nn(-c3ccc4c(c3)OCCO4)n2O)cc1	-5	39*	-24	9	9	-12
CC(SCc1ccccc1)C(=O)Nc1ccc(F)cc1 (centres undefined)	-4	1	4	1	15	-13
CCN(CC)C(=O)c1csc(COCCO)n1	-1	-9	3	0	17	-18
COC(=O)c1[nH]c2ccccc2c1NC(=O)CNC1CCCCC1	2	38*	-12	5	10	5
SMILES	M1 ag	CHRM1 antagonist	M1 PAM	M1 ag parental	CHO-K1 Ca PAM	CHO-K1 Ca antag
CCN(CC)CC(=O)N1c2ccccc2Sc2ccc(Cl)cc21	-4	99*	-20	0	-8	-8
c1ccc(OCCN2CCNCC2)cc1	-1	-8	4	0	0	-7
O=C(Nc1nnc(-c2ccccc2Cl)o1)c1ccco1	-4	0	3	0	5	-1
COc1ccc2c(c1)sc(N)[n+]2Cc1cc(C)cc2cccnc12	-7	65*	-23	4	9	3
COc1ccc(CCNC(=O)Nc2ccccc2[N+](=O)[O-])cc1	27*	6	5	2	17	-2
Cc1ccc(C(=O)c2cn[nH]c2-c2cc(Cl)ccc2O)cc1	-2	10	-4	19*	16	0
CCOC(=O)C1(CCCc2ccccc2)CCN(C(=O)CSC)CC1	-2	-10	3	2	4	-13
COc1cccc(CC(NC(C)=O)C(=O)NC2CCN(C(=O)c3ccc(Cl)cc3)CC2)c1OC (centres undefined)	1	-22	30*	1	27	3
OCCCCNCc1ccc(OCc2ccccc2Cl)cc1	-11	44*	-35	2	2	-9
CN(C)C(CNC(=S)Nc1ccc(F)cc1)c1cccnc1 (centres undefined)	-9	-7	9	0	-11	19
CS(=O)(=O)Nc1ccc(S(=O)(=O)N2CCCCCC2)cc1	-5	-14	11	2	24	-12
O=C(CSc1nc2ccccc2s1)N1c2ccccc2Sc2ccc(C(F)(F)F)cc21	-3	1	0	1	6	-6
CCOC(=O)C1CCCN(C(=O)c2oc3ccccc3c2C)CC1 (centres undefined)	-1	3	-4	1	14	-7
Cc1ccc(OCCCCN2CCC(C)CC2)cc1	-10	4	-7	0	11	-12
COc1ccccc1CCC(=O)OCC(=O)c1c(N)n(CC(C)C)c(=O)n(C)c1=O	1	31	-14	17*	-7	14
COc1ccccc1CNc1nc(NCc2ccccc2F)c2sccc2n1	1	40*	-16	17*	5	28*
COc1ccc(NS(=O)(=O)c2cn(C)cn2)c(OC)c1	1	-13	13	0	20	-9
CC(C)[C@H](NC(=O)[C@@H]1Cc2ccccc2CN1C(=O)OC(C)(C)C)C(=O)NCC1CCCO1 (some centres undefined)	-1	-12	5	0	4	-23
COC(=O)c1sc(S(=O)(=O)N2CCCCC2)c(C(=O)OC)c1C	-6	21*	-27	0	12	-3
Cc1ccc(Nc2nc(-c3c(C)nc4ccccn34)cs2)cc1	-5	23*	-11	4	-8	5
OCCN(Cc1ccccn1)Cc1ccccn1	-12	72*	-32	2	18	-12
O=C(NCc1ccccc1)C1CCCN(c2ncnc3c2nc2n3CCCCC2)C1 (centres undefined)	-3	1	6	1	1	0
CC(C)COc1ccc(CSCCNC(=S)Nc2ccccc2)cc1	-3	18	-11	3	4	-21
